{
  "source": "paper PMC9911399",
  "about": "“Two distinct binding modes provide the RNA-binding protein RbFox with extraordinary sequence specificity”",
  "binders": {"B1": {"name": "GAUGAAG (DNA:RNA)", "RNA": "GGGAGACCGGAAUUCAGAUUGUCCGAUGAAGUUAAAUCCCGUCGUAGCCACCA", "DNA 1": "CAATCTGAATTCCGGTCTCCC", "DNA 2": "TGGTGGCTACGACGGGATT"}, "B2": {"name": "ACGCGCU (DNA:RNA)", "RNA": "GGGAGACCGGAAUUCAGAUUGUCCACGCGCUUUAAAUCCCGUCGUAGCCACCA", "DNA 1": "CAATCTGAATTCCGGTCTCCC", "DNA 2": "TGGTGGCTACGACGGGATT"}, "B3": {"name": "GAGAGCU (DNA:RNA)", "RNA": "B2 RNA with A25G, C26A, C28A", "DNA 1": "CAATCTGAATTCCGGTCTCCC", "DNA 2": "TGGTGGCTACGACGGGATT"}, "B4": {"name": "ACGUGAA (DNA:RNA)", "RNA": "B2 RNA with C28U, C30A, U31A", "DNA 1": "CAATCTGAATTCCGGTCTCCC", "DNA 2": "TGGTGGCTACGACGGGATT"}, "B5": {"name": "CGUCAAG (DNA:RNA)", "RNA": "B1 RNA with G25C, A26G, G28C", "DNA 1": "CAATCTGAATTCCGGTCTCCC", "DNA 2": "TGGTGGCTACGACGGGATT"}, "B6": {"name": "CCUGCAA (DNA:RNA)", "RNA": "B1 RNA with G25C, A26C, A29C, G31A", "DNA 1": "CAATCTGAATTCCGGTCTCCC", "DNA 2": "TGGTGGCTACGACGGGATT"}, "B7": {"name": "CUGAAUC (DNA:RNA)", "RNA": "B2 RNA with A25C, C26U, C28A, G29A, C30U, U31C", "DNA 1": "CAATCTGAATTCCGGTCTCCC", "DNA 2": "TGGTGGCTACGACGGGATT"}, "B8": {"name": "UGAAUGU (DNA:RNA)", "RNA": "B2 RNA with A25U, C26G, G27A, C28A, G29U, C30G", "DNA 1": "CAATCTGAATTCCGGTCTCCC", "DNA 2": "TGGTGGCTACGACGGGATT"}, "B9": {"name": "CCCUGAA (DNA:RNA)", "RNA": "B2 RNA with A25C, G27C, C28U, C30A, U31A", "DNA 1": "CAATCTGAATTCCGGTCTCCC", "DNA 2": "TGGTGGCTACGACGGGATT"}, "B10": {"name": "UGAUUGU (DNA:RNA)", "RNA": "B2 RNA with A25U, C26G, G27A, C28U, G29U, C30G", "DNA 1": "CAATCTGAATTCCGGTCTCCC", "DNA 2": "TGGTGGCTACGACGGGATT"}, "B11": {"name": "CUGAAUG (DNA:RNA)", "RNA": "B1 RNA with G25C, A26U, U27G, G28A, A30U", "DNA 1": "CAATCTGAATTCCGGTCTCCC", "DNA 2": "TGGTGGCTACGACGGGATT"}, "B12": {"name": "UGAAAUG (DNA:RNA)", "RNA": "B1 RNA with G25U, A26G, U27A, G28A, A30U", "DNA 1": "CAATCTGAATTCCGGTCTCCC", "DNA 2": "TGGTGGCTACGACGGGATT"}},
  "note": "Numbering of substitutions follows the chain as printed; changes in the protein carry UniProt numbers. The full ranking holds about 16,000 sequences; the median of “ka relative to ugcaugu” is about 0.0091, and the highest 2% start at about 0.032. Many of the other results were omitted from the sample, so the highest values are more common in it than they were.",
  "data": [
    {"molecular_target": "T1, RBFOX1 RRM (Homo sapiens, UniProt Q9NWB1 109-208)", "T1 sequence": "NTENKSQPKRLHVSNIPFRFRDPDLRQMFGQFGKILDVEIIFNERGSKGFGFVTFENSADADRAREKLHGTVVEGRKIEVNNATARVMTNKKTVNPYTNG", "assay": "EMSA; HiTS-Eq, 1 nM pool, 10 min; buffer printed only for the single-RNA assays: 10 mM Tris pH 7.5, 150 mM NaCl, 3.4 mM EDTA, 0.001% NP-40, 30 C", "settings": "tags: His6 N-terminal (pET28a); label: 5' 32P", "in_short": "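Purified wild-type or mutant RbFox RRM at increasing concentrations was equilibrated with 1 nM of 5′-radiolabelled RNA carrying 7 randomized nucleotides for 10 min in 50 µL. Unbound RNA was separated by 8% native PAGE and sequenced. Relative association constants came from read-count changes of each RNA species compared with the control reaction, normalised to the cognate motif.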", "values": [
      {"binder": "B1", "binding signal": "0.0183 KA relative to UGCAUGU"},
      {"binder": "B2", "binding signal": "0.00889 KA relative to UGCAUGU"},
      {"binder": "B3", "binding signal": "0.016 KA relative to UGCAUGU"},
      {"binder": "B4", "binding signal": "0.00505 KA relative to UGCAUGU"},
      {"binder": "B5", "binding signal": "0.0065 KA relative to UGCAUGU"},
      {"binder": "B6", "binding signal": "0.00899 KA relative to UGCAUGU"},
      {"binder": "B7", "binding signal": "0.00905 KA relative to UGCAUGU"},
      {"binder": "B8", "binding signal": "0.0386 KA relative to UGCAUGU"},
      {"binder": "B9", "binding signal": "0.00426 KA relative to UGCAUGU"},
      {"binder": "B10", "binding signal": "0.0253 KA relative to UGCAUGU"},
      {"binder": "B11", "binding signal": "0.0348 KA relative to UGCAUGU"},
      {"binder": "B12", "binding signal": "0.0128 KA relative to UGCAUGU"}
    ]}
  ]
}
